This is a sample that favours compounds with a hit; in the whole collection about 21% have one here.
IL-1B inflam inh: blocks inflammasome-driven IL-1 beta release. hit rate 4.7% among 360,000. AID 743279. activity change, % at 57.5 µM. THP-1 LPS/ATP IL-1B secretion, AlphaLISA, 16 h; stronger effect = lower value; in the data active = activity change below about -50%; inconclusive = mostly about -30% to -49%
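THP-1 cells pretreated 1 hr with compounds (up to 57.5 uM final), then stimulated with LPS (250 ng/mL final) plus ATP (1.25 mM final); secreted IL-1B measured by AlphaLISA after 16 hr, decreased signal indicating inhibition.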
D3 antag: blocks the human D3 dopamine receptor | P35462 | D3R cells, DiscoveRx beta-arrestin luminescence, antagonist mode; stronger effect = lower value | max response, negative = inhibition, % | hit rate 2.5% among 360,000; in the data active = max response below about -50%; inconclusive = no clear call, values can overlap the other calls
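Cells plated overnight at 1500 cells/well, then exposed to library compounds with dopamine controls for 90 minutes at 37 degrees C. DiscoveRx reagent added for 30–60 minutes at room temperature; luminescence read, quantitative HTS format.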
TDP1 cell CPT: DT40-hTDP1 cell growth loss with CPT. chicken DT40 Tdp1-/-;hTDP1 cells + 20 nM CPT, ATP luminescence, 48 h. Potency, µM (highest dose often 46.2 µM), usual class: inhibitors. hit rate 12% among 420,000; note: nearly all actives have a fitted effect of over 55% in size
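Cell growth measured by CellTiter-Glo luminescence after a minimum 48 h, 37 C compound exposure with 20 nM CPT in Tdp1-knockout DT40 cells stably expressing hTDP1, seeded 400/well; qHTS titration format.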
ClpP mod: qHTS Assay for Activators of ClpP; hit rate 1.9% among 340,000; purified B. subtilis ClpP, FRET peptide cleavage, 20 min; Potency, µM (series often up to 57.5 µM); ATP-dependent Clp protease proteolytic subunit (Bacillus subtilis (strain 168)), P80244; AID 651965, 2013; active = well fitted falling curve with a large enough effect; inconclusive = small, poorly fitted or top-dose-only effect; inactive = no such curve, though single readings can be large or run the other way; note: the source files actives as falling curves though it sought activators and does not explain the sign; nearly all actives have a fitted effect of over 65% in size
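FRET quenching reversal measured ClpP activation: 10 microg/mL B. subtilis ClpP at pH 8 with the FRET-FV decapeptide, read at 430 nm after 320 nm excitation. The 20-min minus 0-min signal was scaled between DMSO/no-enzyme wells and ADEP (5.8 microM final).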
TDP1 cell noCPT: qHTS for Inhibitors of human tyrosyl-DNA phosphodiesterase 1 (TDP1): qHTS in cells in absence of CPT. DT40 Tdp1-/- hTDP1 cells, no CPT, ATP luminescence, 48 h. Potency, µM (top dose mostly 46.2 µM), hits mostly inhibitors. hit rate 15% among 420,000; note: nearly all actives have a fitted effect of over 55% in size
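Readout: luminescence from CellTiter-Glo after 30 min in the dark at RT. Cells: DT40 Tdp1-/- with stable hTDP1, 400/well. Exposure: compounds alone, ≥48 hr, 37 °C.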
DRD3 agonist: D3 dopamine receptor (human) agonism; max activation, %; P35462; AID 652048; hit rate 0.58% among 410,000; D3R DiscoveRx beta-arrestin cells, luminescence, 90 min; in the data active = max activation above about 30%
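Agonist mode: compounds and dopamine controls were applied to plated cells for 90 min at 37 degrees C after an overnight attachment at 1500 cells/well. Luminescent read-out followed 30 - 60 minutes at room temperature with DiscoveRx detection reagent.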
Large screens that a line does not name were inactive; ! = not active in a repeat. Unless noted, calls come from the whole dose curve; as a rule, active = well fitted inhibition curve with a large enough effect; inconclusive = small, poorly fitted or top-dose-only effect; inactive = flat fitted curve, though single readings scatter.

Cc1cccc(C(=O)NC(=S)Nc2ccc(S(=O)(=O)N3CCN(C)CC3)cc2)c1	TDP1 cell CPT inconclusive, TDP1 cell noCPT 23.1µM
Cc1ccc(-c2noc(-c3nnn(CC(=O)Nc4cc(C)cc(C)c4)c3N)n2)cc1	TDP1 cell CPT 1.3µM, TDP1 cell noCPT 1.5µM (no result: IL-1B inflam inh, D3 antag)
Clc1ccc2c(c1)C=Nc1c(NCc3ccccc3)ncnc1O2	none
O=[N+]([O-])c1ccc(O)c2cccnc12	none (no result: ClpP mod)
CCC(C)(C)n1nnnc1C(c1cc2cc(OC)c(OC)cc2[nH]c1=O)N1CCc2ccccc21 (stereo not drawn)	TDP1 cell CPT 20µM, TDP1 cell noCPT inconclusive
O=S(=O)(c1ccccc1)N1CCN=C1SCc1ccccc1Cl	TDP1 cell CPT inconclusive, TDP1 cell noCPT inconclusive
O=C(Nc1c2ccccc2nc2ccccc12)C(Cl)(Cl)Cl	IL-1B inflam inh inconclusive, TDP1 cell CPT 16.4µM, ClpP mod inconclusive, TDP1 cell noCPT 23.1µM
O=C(Nc1ccc(C(F)(F)F)cc1)c1cc(S(=O)(=O)NC2CCCCC2)ccc1F	TDP1 cell CPT 13µM, TDP1 cell noCPT 18µM (no result: IL-1B inflam inh, D3 antag)
CCOC(=O)c1sc(NC(=O)c2nc3ncccn3n2)c(C(=O)OC(C)C)c1C	none (no result: IL-1B inflam inh, D3 antag)
Cc1cccc(N(C)c2ccc3cc(S(=O)(=O)N4CCCC4)ccc3n2)c1	TDP1 cell CPT 16.4µM!, TDP1 cell noCPT 16.4µM
Cc1nc2cnc(Nc3ccccc3)nc2n(C2CC2)c1=O	none (no result: IL-1B inflam inh, D3 antag, ClpP mod, DRD3 agonist)
O=C(CCNC(=O)C1CCN(S(=O)(=O)c2ccccc2)CC1)NCCc1cccc(F)c1	TDP1 cell CPT inconclusive, TDP1 cell noCPT 25.9µM
Cc1cc(Cl)ccc1OCCCC(=O)N1CCN(S(=O)(=O)c2ccccc2)CC1	IL-1B inflam inh -87, TDP1 cell CPT inconclusive, TDP1 cell noCPT inconclusive
Cc1nc2cccnc2n1C1CCN(C(=O)Nc2ccccc2C(F)(F)F)CC1	none (no result: IL-1B inflam inh, D3 antag)
CCN(CC(=O)Nc1ccccc1-c1ccccc1)Cc1nc2ccccc2c(=O)[nH]1	TDP1 cell CPT 5.8µM, TDP1 cell noCPT 4.61µM
C/C(=N\NC(=O)c1cc(C)nc2ccccc12)c1ccccn1	D3 antag -74, TDP1 cell CPT 1.5µM, TDP1 cell noCPT 0.73µM
COc1ccc(NC(=O)CCn2c(=O)c3cccn3c3ccccc32)c(OC)c1	TDP1 cell CPT 16µM, TDP1 cell noCPT 21µM
CCOC(=O)C1=C[C@@H](CC)N(S(=O)(=O)c2ccc(C)cc2)[C@H]1c1ccccc1	D3 antag inconclusive, TDP1 cell CPT 23µM, TDP1 cell noCPT 15µM
Cc1ccc(/C=C/C2=NN(C)C(=O)CC2)cc1	TDP1 cell noCPT inconclusive (no result: ClpP mod)
O=C(C1CCN(c2nnc(N3CCCC3=O)s2)CC1)N1CCN(Cc2ccc3c(c2)OCO3)CC1	IL-1B inflam inh inconclusive
COc1ccc(C)cc1N(CC(=O)NCCSCc1cccc(Cl)c1)S(C)(=O)=O	TDP1 cell CPT 16µM, TDP1 cell noCPT inconclusive
O=C(NCCCN1CCOCC1)c1ccc2c(c1)N(Cc1cccc(Cl)c1)C(=O)c1ccccc1S2	TDP1 cell CPT inconclusive, TDP1 cell noCPT 23.1µM (no result: IL-1B inflam inh, D3 antag)
CCc1nnc(NC(=O)CSc2nc3cc(OC)ccc3cc2C)s1	TDP1 cell noCPT 8.2µM (no result: ClpP mod)
COc1ccc(OCC(=O)Nc2ccc(N3CCN(C(=O)c4ccccc4)CC3)c(Cl)c2)cc1	TDP1 cell CPT inconclusive, TDP1 cell noCPT 12µM
Cc1cc(C)cc(NC(=O)CCn2c(=O)c3cccn3c3ccccc32)c1	TDP1 cell CPT 5.8µM, TDP1 cell noCPT 8.2µM
Cc1ccc(CCNC(=O)CN(c2ccc(C(C)C)cc2)S(=O)(=O)c2c(C)nn(C)c2C)cc1	TDP1 cell CPT inconclusive, TDP1 cell noCPT 23µM (no result: IL-1B inflam inh, D3 antag)
COc1cnc(N(C)C)nc1Sc1ccc(Cl)cc1	ClpP mod 32µM
OCC[C@@H]1C[C@H](O)[C@@H](O)[C@@]2(CCCO2)O1	none
COC(=O)C1(C(=O)OC)C[C@H](c2ccc(OC)cc2)N(Cc2ccccc2OC)[C@@H]1c1ccc(OC)cc1	IL-1B inflam inh inconclusive, TDP1 cell CPT inconclusive, TDP1 cell noCPT 21µM
COC(=O)c1cc(=O)n(Cc2ccc3c(c2)OCO3)c(=Nc2ccc(F)cc2)s1	TDP1 cell CPT inconclusive, TDP1 cell noCPT inconclusive
Oc1ccc(CCNc2ncnc3ccc(Cl)cc23)cc1	TDP1 cell CPT 2.6µM, TDP1 cell noCPT 2.3µM, DRD3 agonist 52
COc1ccc(CCNC(=O)COc2ccc(C)nc2[N+](=O)[O-])cc1	none
CCc1ccc(-c2[nH]c3c(c2-c2sc(C)c(C(=O)OC)c2O)c(=O)[nH]c(=O)n3C)cc1	TDP1 cell CPT 7.3µM, TDP1 cell noCPT 5.8µM (no result: IL-1B inflam inh, D3 antag)
COc1ccc(CC(=O)NCc2ccc3c(c2)cc(C)n3C)cc1	none
C=C1CC[C@@H]2O[C@@]2(C)CC[C@H]2[C@H]1CC2(C)C	none (no result: IL-1B inflam inh, D3 antag, ClpP mod, DRD3 agonist)
CCC(=O)N1CCc2cc(Br)cc(S(=O)(=O)CCC(=O)NCc3ccc(C)cc3)c21	none (no result: IL-1B inflam inh, D3 antag)
O=C(NC(c1ccccc1)C(Cl)(Cl)Cl)c1ccccc1 (stereo not drawn)	D3 antag inconclusive, TDP1 cell CPT 20.6µM, TDP1 cell noCPT 20.6µM
COc1ccc(S(=O)(=O)Nc2ccc3c(c2)C(=O)N([C@H](C)CO)C[C@H](C)[C@@H](CN(C)S(=O)(=O)c2ccccc2)O3)cc1	TDP1 cell CPT 21µM, TDP1 cell noCPT inconclusive
Cc1cccc(NC(=O)C2CCCN(S(=O)(=O)c3ccc4[nH]c(=O)ccc4c3)C2)c1 (stereo not drawn)	none
COCCCn1c(SC(C)C(=O)Nc2c(C)n(C)n(-c3ccccc3)c2=O)n[nH]c1=O (stereo not drawn)	none
Cc1cc(O)c(-c2cc(O)c(C)cc2O)cc1O	IL-1B inflam inh -99, D3 antag inconclusive, TDP1 cell CPT 5.2µM, TDP1 cell noCPT 3.3µM
CC(C)(C)NC(=O)CN(CC1CCCO1)C(=O)CNS(=O)(=O)c1ccc(F)cc1 (stereo not drawn)	none (no result: ClpP mod)
Cc1cc(N2CCN(C(=O)c3ccco3)CC2)n2nc(-c3cccc(Cl)c3)cc2n1	IL-1B inflam inh -66, TDP1 cell CPT 23µM, ClpP mod 35µM, TDP1 cell noCPT inconclusive
O=C(c1cccs1)N1CCCc2cc(NS(=O)(=O)c3ccc(F)cc3)ccc21	TDP1 cell CPT 21µM (no result: IL-1B inflam inh, D3 antag)
CCOC(=O)N1CCN(C(=O)COC(=O)CNC(=O)c2ccc(C)cc2)CC1	none
COc1cccc(CNC(=O)c2cc(C)nc3c2c(C)nn3-c2cccc(F)c2)c1	TDP1 cell CPT inconclusive, TDP1 cell noCPT inconclusive (no result: IL-1B inflam inh, D3 antag)
Cc1c(Cl)cccc1NC(=O)Nc1c(C)n(C)n(-c2ccccc2)c1=O	none
CCc1nnc(NC(=O)CSc2nc(-c3ccccc3)cc(-c3ccc(OC)cc3)c2C#N)s1	TDP1 cell CPT 23µM, TDP1 cell noCPT 21µM
CN1CCN(CC(O)COc2ccc(C34CC5CC(CC(C5)C3)C4)cc2)CC1 (stereo not drawn)	IL-1B inflam inh -99, TDP1 cell CPT inconclusive, TDP1 cell noCPT 13µM (no result: ClpP mod)
COc1cccc(-c2nc(NCc3cnc(C)cn3)c3ccccc3n2)c1	none (no result: IL-1B inflam inh, D3 antag, ClpP mod, DRD3 agonist)
Cc1ccc(OCC(O)CN2CCOCC2)cc1C (stereo not drawn)	none
Cc1ccc(S(=O)(=O)N(C)Cc2nc(-c3ccccc3)oc2C)cc1	TDP1 cell CPT inconclusive, TDP1 cell noCPT inconclusive (no result: IL-1B inflam inh, D3 antag)
CC1CCC(NC(=O)c2[nH]c(C(F)(F)F)nc2-c2ccccc2)CC1 (stereo not drawn)	none
